Data from the supplement of paper PMC11732987, “Enantioselective OTUD7B fragment discovery through chemoproteomics screening and high-throughput optimisation” (Communications Chemistry, 2025).

Tests used:
Assay in all cases: log2 ratio of Biotin-Ahx-Ub-VS probe labelling (fragment/DMSO); higher = less target engagement (more negative = stronger competition), active = hit call of the paper (q ≤ 0.05, log2 ratio ≤ -1)
Conditions in all cases: compound concentration: 200 uM; treatment time: 3 h
USP19 = target: T1, USP19 (UniProt O94966)
T1 sequence (whole entry): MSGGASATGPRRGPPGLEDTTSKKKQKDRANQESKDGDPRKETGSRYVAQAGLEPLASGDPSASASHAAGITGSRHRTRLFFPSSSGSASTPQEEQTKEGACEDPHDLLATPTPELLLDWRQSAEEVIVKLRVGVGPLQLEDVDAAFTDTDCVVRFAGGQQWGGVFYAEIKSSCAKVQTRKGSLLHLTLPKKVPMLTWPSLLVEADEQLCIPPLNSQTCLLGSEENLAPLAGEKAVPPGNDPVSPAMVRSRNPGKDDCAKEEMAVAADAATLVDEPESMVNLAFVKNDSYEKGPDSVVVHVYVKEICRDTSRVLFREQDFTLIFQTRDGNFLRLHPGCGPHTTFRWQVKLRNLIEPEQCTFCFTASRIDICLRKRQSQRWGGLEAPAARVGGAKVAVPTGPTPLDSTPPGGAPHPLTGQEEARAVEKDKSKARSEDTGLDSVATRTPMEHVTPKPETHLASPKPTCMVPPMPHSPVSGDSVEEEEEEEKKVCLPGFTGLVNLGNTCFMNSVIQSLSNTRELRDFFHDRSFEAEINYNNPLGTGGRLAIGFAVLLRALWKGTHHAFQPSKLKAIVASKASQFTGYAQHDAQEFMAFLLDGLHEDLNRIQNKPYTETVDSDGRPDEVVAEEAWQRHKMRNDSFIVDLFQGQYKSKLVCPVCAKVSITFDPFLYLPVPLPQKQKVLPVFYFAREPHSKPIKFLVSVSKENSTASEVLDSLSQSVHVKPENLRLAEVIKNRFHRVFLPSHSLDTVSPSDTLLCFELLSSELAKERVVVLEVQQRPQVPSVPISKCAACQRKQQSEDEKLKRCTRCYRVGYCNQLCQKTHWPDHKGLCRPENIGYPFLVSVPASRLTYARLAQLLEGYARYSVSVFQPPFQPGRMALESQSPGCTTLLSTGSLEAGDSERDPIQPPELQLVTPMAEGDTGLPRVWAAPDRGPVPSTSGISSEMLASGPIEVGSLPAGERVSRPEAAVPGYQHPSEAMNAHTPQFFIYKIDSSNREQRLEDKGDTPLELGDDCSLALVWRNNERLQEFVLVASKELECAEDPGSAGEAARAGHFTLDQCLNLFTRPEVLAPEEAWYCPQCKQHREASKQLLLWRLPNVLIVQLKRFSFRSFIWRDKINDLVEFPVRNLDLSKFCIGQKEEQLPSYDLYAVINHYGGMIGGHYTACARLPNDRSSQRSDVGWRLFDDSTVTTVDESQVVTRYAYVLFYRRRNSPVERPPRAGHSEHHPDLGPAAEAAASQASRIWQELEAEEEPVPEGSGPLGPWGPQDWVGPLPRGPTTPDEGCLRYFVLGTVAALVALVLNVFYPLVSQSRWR
In short: (§1)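 In triplicate, 495 µg of HEK293T lysate per sample was incubated with fragment at 200 µM or vehicle for 3 h. Biotin-Ahx-Ub-VS was then added to 0.5 µM final for 1 h, and labelled DUBs were captured with NeutrAvidin, digested with LysC and trypsin, and measured by diaPASEF LC-MS/MS. Data are average log2 fragment/vehicle ratios by unpaired t-test from global-median-normalised Spectronaut label-free quantities, restricted to proteins with ≥2 unique peptides.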

USP22 = target: T2, USP22 (UniProt Q9UPT9)
T2 sequence (whole entry): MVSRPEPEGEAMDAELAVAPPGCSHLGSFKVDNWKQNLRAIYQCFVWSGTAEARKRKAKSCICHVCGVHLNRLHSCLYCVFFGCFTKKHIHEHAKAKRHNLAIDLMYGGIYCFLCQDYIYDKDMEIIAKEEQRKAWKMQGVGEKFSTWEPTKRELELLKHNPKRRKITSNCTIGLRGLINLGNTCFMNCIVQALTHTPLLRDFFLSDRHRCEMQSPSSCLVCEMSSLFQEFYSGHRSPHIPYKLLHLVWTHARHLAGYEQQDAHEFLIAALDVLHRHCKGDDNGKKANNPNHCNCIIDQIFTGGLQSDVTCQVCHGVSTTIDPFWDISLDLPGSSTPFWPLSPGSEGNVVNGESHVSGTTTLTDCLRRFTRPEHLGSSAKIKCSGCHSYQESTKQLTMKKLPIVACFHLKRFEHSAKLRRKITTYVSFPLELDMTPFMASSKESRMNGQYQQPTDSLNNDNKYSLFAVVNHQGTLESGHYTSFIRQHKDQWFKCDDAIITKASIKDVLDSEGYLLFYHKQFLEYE
In short: as §1

USP24 = USP24 (UniProt Q9UPU5)
Chain of USP24 (Q9UPU5 whole entry): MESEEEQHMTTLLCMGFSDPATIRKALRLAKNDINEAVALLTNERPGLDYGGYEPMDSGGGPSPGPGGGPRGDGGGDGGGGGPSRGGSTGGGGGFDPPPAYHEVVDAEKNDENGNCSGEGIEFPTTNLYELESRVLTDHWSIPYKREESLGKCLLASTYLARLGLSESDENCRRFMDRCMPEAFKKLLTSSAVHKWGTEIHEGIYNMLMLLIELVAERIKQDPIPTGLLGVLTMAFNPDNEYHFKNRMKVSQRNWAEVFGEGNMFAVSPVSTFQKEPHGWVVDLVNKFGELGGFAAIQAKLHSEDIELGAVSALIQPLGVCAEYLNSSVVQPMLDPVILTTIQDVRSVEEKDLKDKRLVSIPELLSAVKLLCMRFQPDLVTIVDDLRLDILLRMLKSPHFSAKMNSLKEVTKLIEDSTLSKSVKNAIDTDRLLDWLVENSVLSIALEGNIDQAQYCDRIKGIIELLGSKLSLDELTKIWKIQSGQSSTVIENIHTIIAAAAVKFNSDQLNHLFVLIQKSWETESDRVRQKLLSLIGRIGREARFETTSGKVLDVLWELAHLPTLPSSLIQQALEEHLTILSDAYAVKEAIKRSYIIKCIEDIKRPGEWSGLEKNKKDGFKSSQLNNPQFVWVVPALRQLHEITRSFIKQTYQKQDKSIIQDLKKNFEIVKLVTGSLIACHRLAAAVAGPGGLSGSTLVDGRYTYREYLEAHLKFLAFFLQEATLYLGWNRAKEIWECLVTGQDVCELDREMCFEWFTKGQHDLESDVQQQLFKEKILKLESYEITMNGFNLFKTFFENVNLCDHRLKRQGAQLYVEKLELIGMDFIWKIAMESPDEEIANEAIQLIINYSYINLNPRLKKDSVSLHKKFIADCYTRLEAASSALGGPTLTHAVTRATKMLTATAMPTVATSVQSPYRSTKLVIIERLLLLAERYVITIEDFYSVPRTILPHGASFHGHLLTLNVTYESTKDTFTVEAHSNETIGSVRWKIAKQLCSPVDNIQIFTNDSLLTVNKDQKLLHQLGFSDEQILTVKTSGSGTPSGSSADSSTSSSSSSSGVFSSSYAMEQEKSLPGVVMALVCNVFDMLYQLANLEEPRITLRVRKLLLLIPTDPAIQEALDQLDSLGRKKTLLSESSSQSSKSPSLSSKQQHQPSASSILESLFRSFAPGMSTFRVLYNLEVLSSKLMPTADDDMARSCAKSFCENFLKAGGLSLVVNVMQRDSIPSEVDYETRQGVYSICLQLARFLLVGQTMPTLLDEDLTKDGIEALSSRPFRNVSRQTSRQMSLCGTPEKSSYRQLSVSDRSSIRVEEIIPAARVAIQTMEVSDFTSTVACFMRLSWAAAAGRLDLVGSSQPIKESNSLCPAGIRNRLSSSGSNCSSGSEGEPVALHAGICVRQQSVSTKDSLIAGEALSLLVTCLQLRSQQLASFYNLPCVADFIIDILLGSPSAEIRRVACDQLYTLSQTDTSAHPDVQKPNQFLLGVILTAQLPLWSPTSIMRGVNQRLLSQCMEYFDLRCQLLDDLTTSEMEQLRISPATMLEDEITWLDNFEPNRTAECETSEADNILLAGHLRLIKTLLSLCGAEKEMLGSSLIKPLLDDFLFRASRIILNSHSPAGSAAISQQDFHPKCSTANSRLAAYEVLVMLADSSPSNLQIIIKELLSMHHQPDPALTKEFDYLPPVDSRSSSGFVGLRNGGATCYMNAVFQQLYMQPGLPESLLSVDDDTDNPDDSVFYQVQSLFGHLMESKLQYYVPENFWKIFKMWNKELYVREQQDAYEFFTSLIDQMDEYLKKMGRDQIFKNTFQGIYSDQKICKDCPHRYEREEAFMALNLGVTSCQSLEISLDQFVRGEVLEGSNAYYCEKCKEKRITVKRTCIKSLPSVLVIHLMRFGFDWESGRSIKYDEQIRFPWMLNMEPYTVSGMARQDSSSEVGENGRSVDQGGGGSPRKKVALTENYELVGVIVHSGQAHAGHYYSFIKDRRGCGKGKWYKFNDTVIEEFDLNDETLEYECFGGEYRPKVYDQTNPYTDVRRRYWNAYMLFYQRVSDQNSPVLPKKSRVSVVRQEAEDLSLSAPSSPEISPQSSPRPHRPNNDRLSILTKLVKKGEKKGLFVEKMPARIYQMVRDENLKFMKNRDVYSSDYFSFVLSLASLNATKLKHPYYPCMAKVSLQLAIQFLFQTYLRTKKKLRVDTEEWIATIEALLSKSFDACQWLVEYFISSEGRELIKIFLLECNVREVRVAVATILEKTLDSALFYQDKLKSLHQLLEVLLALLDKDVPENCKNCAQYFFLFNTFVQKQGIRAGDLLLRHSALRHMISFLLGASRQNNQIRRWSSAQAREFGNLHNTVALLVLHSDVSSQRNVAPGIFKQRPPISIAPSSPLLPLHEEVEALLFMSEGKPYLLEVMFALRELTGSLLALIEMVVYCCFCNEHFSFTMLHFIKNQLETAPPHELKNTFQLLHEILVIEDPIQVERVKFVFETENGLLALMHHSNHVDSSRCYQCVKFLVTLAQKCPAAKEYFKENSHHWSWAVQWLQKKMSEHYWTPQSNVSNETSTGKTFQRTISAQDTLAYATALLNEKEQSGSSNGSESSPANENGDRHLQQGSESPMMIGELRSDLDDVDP
In short: as §1

USP25 = target: T3, USP25 (UniProt Q9UHP3)
T3 sequence (whole entry): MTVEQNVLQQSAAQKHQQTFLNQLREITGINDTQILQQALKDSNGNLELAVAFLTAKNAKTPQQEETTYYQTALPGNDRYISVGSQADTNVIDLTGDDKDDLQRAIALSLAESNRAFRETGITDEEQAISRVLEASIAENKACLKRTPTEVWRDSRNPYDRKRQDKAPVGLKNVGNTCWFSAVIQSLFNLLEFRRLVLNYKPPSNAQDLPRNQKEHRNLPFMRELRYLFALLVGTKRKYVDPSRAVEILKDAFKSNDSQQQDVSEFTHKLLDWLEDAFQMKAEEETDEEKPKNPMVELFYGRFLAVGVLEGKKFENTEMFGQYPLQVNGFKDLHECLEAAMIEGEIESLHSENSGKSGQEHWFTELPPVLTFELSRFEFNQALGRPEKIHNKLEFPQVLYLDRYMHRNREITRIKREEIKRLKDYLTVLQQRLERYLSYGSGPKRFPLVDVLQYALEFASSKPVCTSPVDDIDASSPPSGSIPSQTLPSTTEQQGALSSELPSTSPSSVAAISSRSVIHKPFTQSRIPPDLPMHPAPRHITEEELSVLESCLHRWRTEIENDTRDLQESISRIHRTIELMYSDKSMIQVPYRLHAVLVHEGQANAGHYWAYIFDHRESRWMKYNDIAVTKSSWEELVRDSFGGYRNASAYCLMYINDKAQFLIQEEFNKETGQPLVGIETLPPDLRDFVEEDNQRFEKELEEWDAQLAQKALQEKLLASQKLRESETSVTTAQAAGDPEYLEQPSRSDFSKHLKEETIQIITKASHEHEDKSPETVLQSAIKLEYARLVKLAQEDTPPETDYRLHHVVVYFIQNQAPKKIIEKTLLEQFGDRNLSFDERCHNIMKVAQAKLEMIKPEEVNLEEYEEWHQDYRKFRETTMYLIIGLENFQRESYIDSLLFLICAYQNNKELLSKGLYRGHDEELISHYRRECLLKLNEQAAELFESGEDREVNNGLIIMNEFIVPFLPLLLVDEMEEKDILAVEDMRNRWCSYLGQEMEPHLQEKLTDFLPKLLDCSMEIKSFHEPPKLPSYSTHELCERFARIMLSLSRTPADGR
In short: as §1

USP28 = target: T4, USP28 (UniProt Q96RU2)
T4 sequence (whole entry): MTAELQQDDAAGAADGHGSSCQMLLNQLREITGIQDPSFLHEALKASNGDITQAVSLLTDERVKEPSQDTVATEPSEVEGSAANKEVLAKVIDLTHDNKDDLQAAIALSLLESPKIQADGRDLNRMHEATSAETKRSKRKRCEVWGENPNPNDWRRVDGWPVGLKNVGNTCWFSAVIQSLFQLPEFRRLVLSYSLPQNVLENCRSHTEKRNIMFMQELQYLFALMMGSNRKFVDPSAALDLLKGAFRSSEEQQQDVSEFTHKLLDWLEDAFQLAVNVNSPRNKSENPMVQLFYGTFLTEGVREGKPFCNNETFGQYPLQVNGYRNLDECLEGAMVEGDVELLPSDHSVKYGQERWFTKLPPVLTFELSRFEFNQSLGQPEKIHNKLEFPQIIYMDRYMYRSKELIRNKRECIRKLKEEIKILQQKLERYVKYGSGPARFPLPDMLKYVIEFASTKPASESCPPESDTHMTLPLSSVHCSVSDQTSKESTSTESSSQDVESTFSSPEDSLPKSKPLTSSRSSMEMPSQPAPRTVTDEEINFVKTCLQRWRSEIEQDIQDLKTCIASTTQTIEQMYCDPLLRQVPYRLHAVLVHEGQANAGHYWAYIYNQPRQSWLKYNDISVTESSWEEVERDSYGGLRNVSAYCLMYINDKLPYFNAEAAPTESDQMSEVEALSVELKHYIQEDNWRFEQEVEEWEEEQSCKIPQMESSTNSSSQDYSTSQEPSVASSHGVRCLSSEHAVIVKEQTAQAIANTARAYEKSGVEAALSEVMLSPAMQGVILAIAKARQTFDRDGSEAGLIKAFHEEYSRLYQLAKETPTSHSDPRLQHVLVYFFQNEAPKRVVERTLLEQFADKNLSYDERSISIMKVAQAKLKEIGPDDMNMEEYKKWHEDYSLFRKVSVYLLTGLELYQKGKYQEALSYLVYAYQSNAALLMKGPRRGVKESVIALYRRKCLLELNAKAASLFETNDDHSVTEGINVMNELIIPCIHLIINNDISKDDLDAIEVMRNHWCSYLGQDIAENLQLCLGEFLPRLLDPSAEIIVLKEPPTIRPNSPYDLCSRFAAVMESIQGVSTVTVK
In short: as §1

Measured: log2 ratio of Biotin-Ahx-Ub-VS probe labelling

O=C(CCl)NCc1ccc2c(c1)OCO2
inactive: USP19 -0.272 | USP22 -0.126 | USP24 -0.3 | USP25 -0.0121 | USP28 -0.566
